The record followed here is ChEMBL document CHEMBL4513216, “Probing the Open Global Health Chemical Diversity Library for Multistage-Active Starting Points for Next-Generation Antimalarials” (ACS Infect Dis, 2020).

Out of some 69,000 compounds screened, about 8,600 (12%) showed an effect of 50% or more. The list comes from a sample in which strong results are over-represented; it also holds similar structures and randomly drawn compounds.

This assay relates to Plasmodium berghei. As to the kind of experiment: Screen against P. berghei liver stage (PbLuc), transformed with Luciferase, at 10uM. The format is functional, HepG2. The conditions noted are these: tested at 10 uM.
Regarding `Cc1oncc1C(=O)NCc1cc(=O)n2c(n1)CN(C(C)C)CCC2`, the INHIBITION was 35.4%. For the compound `Cc1ccccc1-c1noc(-c2ccc(N(C)C3CCOCC3)nc2)n1`, the INHIBITION is 83.2%. As for `CCCOC(=O)c1ccc(-c2ccc(/C=C3\C(=O)NC(=N)N3C)o2)cc1`, the figure is -18%; as for `Cc1cnc(CNc2ncc(C)c(-c3cnn(C)c3)n2)cn1`, 39.4%. Then `Cc1nc(NCc2ccc(F)cc2)cc(C(=O)N2CCOCC2)n1`, with -10.1%; and `CC(C)NC(=O)C1CN(C(=O)Nc2ccccc2)CC12CCOCC2` (stereo unspecified), with 17.6%; and `Cc1cc(CN2CCc3nc(C(C)C)nc(O)c3CC2)c(C)s1`, with 62.9%. Then `CCOc1cc(CN(C)CC(C)(C)O)ccc1OC(F)F`, with -2.13%.

`N#Cc1ccc(NC2CCN(Cc3ccccn3)CC2)c(F)c1`: the INHIBITION is listed as -5.78%.

In the case of `Cc1nc(NS(=O)(=O)c2ccc(F)c(Br)c2)no1`, the INHIBITION stood at 10.6%. As for `Cn1nc2c(cc1=O)CN(Cc1nc3ccccc3c(=O)[nH]1)CC2`, the figure is 9.04%. As for `Cc1nnc2n1CCN(C(=O)c1cc(C)n(-c3ccccc3)c1C)C2`, the INHIBITION is given as 44.3%.

Take `O=S(=O)(c1ccc(N2CCCCC2)c2nonc12)N1CCCCC1`: the INHIBITION stood at 30%.

On to `Cc1cc(-c2cnc(N3CCNC(=O)C3)nc2-c2ccoc2C)on1`, for which the INHIBITION is given as 14.7%.

Consider `Cc1ncc(-c2ccnc(N3CCN(C)CC3)n2)c(-c2cccnc2)n1`, for which the INHIBITION is given as 21.9%. As for `O=C(CC1[C@H]2CN(C(=O)c3cccnc3)C[C@@H]12)Nc1cccnc1` (stereo partly specified), the figure is 34.6%; as for `O=C(c1ccc(-n2cnnc2)cc1Cl)N1CCCC2(CCNC2)C1` (stereo unspecified), 35.1%. Then `Cc1noc(CCCC(=O)NCC2CCS(=O)(=O)C2)n1` (stereo unspecified), with -7.35%; and `Cc1csc(CN(C)C(C)C(=O)N2CCc3ccccc3C2)n1` (stereo unspecified), with 38%; and `N#Cc1ccc(N2CCN(C(=O)c3cc(C4CC4)[nH]n3)CC2)c(F)c1`, with 80.8%. As for `CC(C)c1nnc(NC(=O)N(C)Cc2ccc(C(N)=O)cc2)s1`, the figure is 22.5%; as for `CCC(=O)N1CCC(c2nc(O)c3c(n2)CN(C2CCCCC2)CC3)C1` (stereo unspecified), 38.8%.

Regarding `COc1cc(N2CC[C@H](O)[C@@H]2Cc2ccccc2)ncn1`, the INHIBITION is on record as 75.4%.

As for `Cc1ccccc1C(=O)NCc1ccnc(N(C)C)c1`, the INHIBITION is on record as 24%. As to `O=C(c1cc[nH]n1)N(Cc1ccccc1)CC1CCC1`, the INHIBITION is given as 72.3%. On to `COCCN(Cc1cccc(OCCO)c1)Cc1ccccc1F`, for which the INHIBITION was 13%. As to `CN(Cc1cccc(Cl)c1)S(=O)(=O)N1CCOCC1`, the INHIBITION is listed as -14.2%.

As for `CCN(CC)c1ccc(NS(=O)(=O)c2cncc(F)c2)cn1`, the INHIBITION is given as 46.8%. As for `CN(Cc1cccnc1)C(=O)NC1CCN(Cc2ccccn2)CC1`, the figure is 16.8%; as for `COc1ccc(C2CCCN2c2cnccn2)c(OC)c1` (stereo unspecified), 31.6%; as for `CC(O)CN(c1ccccc1)S(=O)(=O)c1cc(C(=O)O)cc2c1CCC2` (stereo unspecified), 19.7%. `CC(C)(C)c1n[nH]cc1CNC1CCC(OCC(F)(F)F)CC1` (stereo unspecified): the INHIBITION is listed as -18.5%. For `Cn1ccnc1CN1CCN2C[C@H](Oc3cncnc3)C[C@H]2C1`, the INHIBITION is listed as -10.3%. As for `Cc1csc(N2CCCN(C(=O)C(C)n3cncn3)CC2)n1` (stereo unspecified), the figure is 17.4%; as for `CNc1cncc(C2CCCN2S(=O)(=O)c2cccc(F)c2)n1` (stereo unspecified), 14.7%.

Take `COCCN(C)C[C@@H]1CN(C(=O)c2sc3ccccc3c2C)C[C@@H]1CO`: the INHIBITION is reported as 17.6%. As for `CN(C)CCN1C(=O)C[C@@H]2[C@@H]1CCN2S(=O)(=O)c1ccccc1`, the figure is -71.3%; as for `CC(C)c1nccn1CC(=O)Nc1ccnn1C(C)C(C)C` (stereo unspecified), -5.51%. Then `CC(C)c1noc(CCC(=O)NC(C)c2ccccn2)n1` (stereo unspecified), with -40.96%; and `COCCC(=O)N1CCCC(CCC(=O)Nc2ccc(Cl)cc2)C1` (stereo unspecified), with 57.2%; and `Cc1cnn(CC2CCCCN2CCS(C)(=O)=O)c1` (stereo unspecified), with 17.4%.

With `CC(C)c1cc(=O)[nH]c(C(C)(C)N)n1`, the INHIBITION came to -39.2%.

With `COC1CCN(S(=O)(=O)N2CCCC2c2ccco2)CC1` (stereo unspecified), the INHIBITION worked out at 49%. Consider `O=S(=O)(N[C@H]1CC[C@H]1NC1Cc2ccccc2C1)c1cccnc1`, for which the INHIBITION is 68.3%.

Turning to `O=C(Cn1c(=O)oc2ccccc21)NCC1(O)CCc2ccccc21` (stereo unspecified), the INHIBITION is given as -27.3%.

`Cc1nc(CN2CCc3cc(C(=O)O)c(N(C)C)nc3CC2)cs1`: the INHIBITION is listed as 19.4%.

For `Cc1nn(C)c(C)c1C1CCCN1Cc1nnc(C2CC2)n1C` (stereo unspecified), the INHIBITION was 50.5%. As for `CC(C)CN1CCc2[nH]cnc2C12CCN(C(=O)c1ccccn1)CC2`, the figure is 55%; as for `CN(C)c1nc2n(c(=O)n1)CCN2C(=O)Nc1ccc(Cl)cc1`, -25.5%; as for `O=C(NCCOc1ccc(C(F)(F)F)cn1)c1ccoc1`, 57.5%. As for `Cc1ccc(C(=O)NC2CCN(C)CC2)cc1N(C)S(C)(=O)=O`, the figure is 34.2%; as for `CC(=O)N1CCN(C(=O)CCNc2snc(Cl)c2C#N)CC1`, -27%; as for `CN(C)S(=O)(=O)N1CCC(c2ccncc2)CC1`, -33.4%.

For `CCc1nc(CN2CCCN(c3nn4cc(C)nc4s3)CC2)no1`, the INHIBITION stood at 85.2%. For `CC(=O)N(Cc1noc(C2CC2)n1)C1CCN(Cc2cccnc2)C1` (stereo unspecified), the INHIBITION is 25.7%.

On to `Cc1cc(-n2c(C)cn(CN(C)Cc3ccccc3)c2=O)no1`, for which the INHIBITION is -5.64%. As for `CN1CCN(Cc2c(Cl)ccc(O)c2Cl)CC1C(=O)O` (stereo unspecified), the figure is -27.6%; as for `COc1ccccc1C1(CNc2cn[nH]c(=O)c2Cl)CCOCC1`, -9.69%. As for `Cc1noc(C)c1CN1CCc2ncnc(-c3cnn(C)c3)c2CC1`, the figure is 43%; as for `Cc1sc(N)nc1-c1ccc(Cl)cc1`, -7.77%; as for `Cc1nc(CN2CCn3cc(CNC(=O)C4CCC4)nc3C2)cs1`, -3.1%. As for `COC(=O)N1C[C@@H]2CC[C@H]1CN(Cc1cscn1)C2`, the figure is -14.8%. Regarding `COC(=O)COn1c(SCC(=O)OC)nc2ccccc2c1=O`, the INHIBITION is reported as 28.3%.

For `Cc1nn(-c2ccccc2)c(C)c1-c1ccnc(N2CCCOCC2)n1`, the INHIBITION is -54.3%.

`O=C1CC(c2ccccc2)c2snc(C(=O)O)c2N1` (stereo unspecified): the INHIBITION is listed as 12.6%. Then `Cc1cc2ccccc2n1CCC(=O)N1CCCC(O)(CN(C)C)CC1` (stereo unspecified), with -60.9%. As to `Cc1cnc(C(=O)N2CCCC(c3c(C)c(=O)nc4n3CCC4)C2)cn1` (stereo unspecified), the INHIBITION came out at -17.7%. In the case of `CC(C)c1csc(C2CCCN(C(=O)c3ccc[nH]3)C2)n1` (stereo unspecified), the INHIBITION is listed as 59.1%. Take `CNC(=O)[C@@]12CCC3(CCN(S(C)(=O)=O)CC3)[C@@H]1CN(C(C)=O)C2`: the INHIBITION was 40.1%.

For the compound `N#Cc1ccc(NC(=O)N2CCCCC2CN2CCCC2=O)cc1` (stereo unspecified), the INHIBITION was 44.9%. For `NCC(=O)N1CCC(c2cccc(Oc3ccccc3)n2)CC1`, the INHIBITION is reported as 75.9%.
